Results filed as inconclusive are left out. The source made the active and inactive calls. Unless noted, the call rests on the fitted dose curve; in most records, active means well fitted curve in the direction sought with a large enough effect in the repeat runs; inconclusive means weak or mixed curves; inactive means no such curve, though single readings can be large; an effect the other way counts as inactive or inconclusive.
How the values were obtained:
[1] = qHTS assay to identify small molecule antagonists of the sonic hedgehog signaling (Shh) pathway (AID 1259369; calls by dose curve; further: nearly all actives have a fitted effect of over 45% in size)
Method in brief: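 NIH/3T3-derived Gli1-Luc reporter cells plated 4 h, dosed with compound, then stimulated with conditioned medium for 24 h at 37 C. Firefly luciferase luminescence read after 30 min with detection reagent at room temperature.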

[2] = qHTS assay to identify small molecule agonists of the androgen receptor (AR) signaling pathway in the presence of an antagonist - cell viability counter screen (AID 1259379);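 further: MDA-kb2 human breast cancer cells carrying an MMTV luciferase reporter; series mostly up to about 92 µM; nearly all actives have a fitted effect of over 25% in size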
Method in brief: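 MDA-kb2 cells (MMTV-luciferase, AR/GR), 3,000/well, 5 h attachment, then 3.0 µM nilutamide (final) and compounds at 15 concentrations. Viability by CellTiter-Fluor fluorescence after 16 h at 37 °C, 0% CO2, in the reporter wells.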

[3] = qHTS assay to identify small molecule agonists of the estrogen receptor beta (ER-beta) signaling pathway - cell viability counter screen (AID 1259380); further: nearly all actives have a fitted effect of over 30% in size
Method in brief: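 ER-beta-UAS-bla HEK293T cells in medium with 2% charcoal-stripped FBS, pre-incubated 6 hr, then treated 16 hr at 37C. Cytotoxicity read in the same wells by CellTiter-Glo luminescence after 30 min at room temperature.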

[4] = target: Androgen receptor (Homo sapiens) (UniProt P10275); experiment: qHTS assay to identify small molecule agonists of the androgen receptor (AR) signaling pathway in the presence of an antagonist (AID 1259381; calls by dose curve; further: nearly all actives have a fitted effect of over 15% in size)
Sequence of Androgen receptor (Homo sapiens) (P10275 whole entry, looked up): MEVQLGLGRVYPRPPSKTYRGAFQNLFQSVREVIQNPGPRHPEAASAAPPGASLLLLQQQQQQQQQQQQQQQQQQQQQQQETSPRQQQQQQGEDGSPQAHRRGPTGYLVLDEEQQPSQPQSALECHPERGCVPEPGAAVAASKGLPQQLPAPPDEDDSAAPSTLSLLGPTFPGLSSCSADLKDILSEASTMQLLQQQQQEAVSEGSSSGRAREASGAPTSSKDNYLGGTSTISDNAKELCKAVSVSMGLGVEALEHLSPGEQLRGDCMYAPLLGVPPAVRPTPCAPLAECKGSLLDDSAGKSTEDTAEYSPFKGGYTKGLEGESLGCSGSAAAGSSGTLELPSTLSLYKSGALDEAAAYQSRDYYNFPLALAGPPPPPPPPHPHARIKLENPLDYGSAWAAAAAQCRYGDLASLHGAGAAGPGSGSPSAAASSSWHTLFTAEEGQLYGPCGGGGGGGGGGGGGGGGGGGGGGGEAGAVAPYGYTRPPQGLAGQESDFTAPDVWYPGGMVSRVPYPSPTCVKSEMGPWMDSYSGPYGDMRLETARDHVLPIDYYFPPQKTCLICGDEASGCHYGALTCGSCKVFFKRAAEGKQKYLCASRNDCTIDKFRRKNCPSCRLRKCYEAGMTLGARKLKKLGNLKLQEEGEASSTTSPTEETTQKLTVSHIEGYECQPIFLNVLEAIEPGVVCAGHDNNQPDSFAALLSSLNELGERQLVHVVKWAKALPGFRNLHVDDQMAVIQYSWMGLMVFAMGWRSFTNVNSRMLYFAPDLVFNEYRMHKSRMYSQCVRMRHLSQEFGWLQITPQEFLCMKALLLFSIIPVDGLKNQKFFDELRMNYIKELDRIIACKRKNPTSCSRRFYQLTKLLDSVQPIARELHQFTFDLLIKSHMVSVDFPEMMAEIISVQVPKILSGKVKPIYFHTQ
Method in brief: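 MDA-kb2 cells carrying MMTV-luciferase (AR/GR responsive), 3,000 cells/well, co-treated with 3.0 uM nilutamide final. Compounds at 15 concentrations, 16 hr at 37C without CO2. Luciferase luminescence read after 30 min with ONE-Glo.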

[5] = qHTS assay to identify small molecule antagonists of the estrogen receptor beta (ER-beta) signaling pathway - cell viability counter screen (AID 1259382); further: series mostly up to about 92 µM; nearly all actives have a fitted effect of over 55% in size
Method in brief: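 ER-beta-UAS-bla HEK293T cells in 2% charcoal-stripped FBS medium, treated with compound plus 1 nM 17-beta-estradiol for 16 h at 37C. Viability read by CellTiter-Glo luminescence after 30 min at room temperature in the same wells.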

[6] = target: Estrogen receptor (Homo sapiens) (UniProt P03372); experiment: qHTS assay to identify small molecule agonists of the estrogen receptor alpha (ER-alpha) signaling pathway in the presence of an antagonist (AID 1259383; calls by dose curve; further: top concentration of the series differs between compounds; nearly all actives have a fitted effect of over 15% in size)
Sequence of Estrogen receptor (Homo sapiens) (P03372 whole entry, looked up): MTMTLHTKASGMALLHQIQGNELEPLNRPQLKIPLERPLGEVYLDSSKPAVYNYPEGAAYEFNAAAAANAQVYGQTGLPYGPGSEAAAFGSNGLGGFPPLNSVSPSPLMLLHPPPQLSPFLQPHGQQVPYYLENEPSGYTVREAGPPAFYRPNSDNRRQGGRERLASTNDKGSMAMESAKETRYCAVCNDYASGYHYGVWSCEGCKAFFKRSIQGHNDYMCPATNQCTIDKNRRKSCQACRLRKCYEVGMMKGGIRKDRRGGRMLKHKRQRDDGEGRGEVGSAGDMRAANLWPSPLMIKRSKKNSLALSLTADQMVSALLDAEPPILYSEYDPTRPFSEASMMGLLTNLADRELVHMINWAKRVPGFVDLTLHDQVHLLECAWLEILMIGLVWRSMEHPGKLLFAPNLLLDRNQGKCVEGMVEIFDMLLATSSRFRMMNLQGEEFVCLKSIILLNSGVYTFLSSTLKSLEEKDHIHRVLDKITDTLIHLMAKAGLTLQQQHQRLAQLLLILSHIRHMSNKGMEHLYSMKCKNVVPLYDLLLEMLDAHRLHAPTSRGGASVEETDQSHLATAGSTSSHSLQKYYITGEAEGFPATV
Method in brief: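 VM7Luc4E2 cells express endogenous full-length ER-alpha with an ERE-luciferase reporter and were hormone-deprived for 5 days. Compounds at 15 concentrations were added with 10.0nM ICI-182,780 for 22hr at 37C. Luminescence was read with ONE-Glo.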

[7] = qHTS assay to identify small molecule agonists or antagonists of the thyroid stimulating hormone receptor (TSHR) signaling pathway - wild type cell line counter screen (AID 1259384; calls by dose curve)
Method in brief: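 Wild-type HEK293 cells were plated 18 h at 37 C/5% CO2, pin-dosed with compound plus Ro20-1724 medium, held 30 min at room temperature, then given cAMP-d2 and anti-cAMP-cryptate; fluorescence was read after 1 h. Fifteen concentrations, triplicate.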

[8] = target: Thyrotropin receptor (Homo sapiens) (UniProt P16473); experiment: qHTS assay to identify small molecule antagonists of the thyroid stimulating hormone receptor (TSHR) signaling pathway (AID 1259385; calls by dose curve; further: nearly all actives have a fitted effect of over 20% in size)
Sequence of Thyrotropin receptor (Homo sapiens) (P16473 whole entry, looked up): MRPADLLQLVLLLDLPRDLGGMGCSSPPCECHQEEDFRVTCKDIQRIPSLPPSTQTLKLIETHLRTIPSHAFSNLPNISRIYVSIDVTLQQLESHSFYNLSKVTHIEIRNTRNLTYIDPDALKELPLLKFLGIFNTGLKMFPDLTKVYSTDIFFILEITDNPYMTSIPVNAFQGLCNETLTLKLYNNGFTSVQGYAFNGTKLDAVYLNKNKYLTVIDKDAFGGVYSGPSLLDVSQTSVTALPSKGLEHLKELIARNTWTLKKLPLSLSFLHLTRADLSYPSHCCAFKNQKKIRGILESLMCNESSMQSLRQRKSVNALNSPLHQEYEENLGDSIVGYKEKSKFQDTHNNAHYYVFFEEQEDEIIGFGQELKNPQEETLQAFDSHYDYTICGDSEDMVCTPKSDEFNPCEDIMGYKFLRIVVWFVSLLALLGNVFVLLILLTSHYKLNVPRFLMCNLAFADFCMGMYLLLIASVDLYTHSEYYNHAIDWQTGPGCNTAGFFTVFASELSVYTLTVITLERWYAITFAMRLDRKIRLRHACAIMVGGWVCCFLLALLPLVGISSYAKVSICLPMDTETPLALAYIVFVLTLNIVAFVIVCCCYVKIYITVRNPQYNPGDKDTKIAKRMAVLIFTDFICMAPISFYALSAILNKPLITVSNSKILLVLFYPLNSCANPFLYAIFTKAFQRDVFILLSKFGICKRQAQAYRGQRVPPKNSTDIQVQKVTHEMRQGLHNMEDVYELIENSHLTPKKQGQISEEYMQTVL
Method in brief: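 TSHR-HEK293 cells were plated and held 18 h at 37C/5% CO2, then given compound plus Ro20-1724 and stimulated with TSH at 1.5 ng/mL final. After 30 min at room temperature, cAMP was detected with cAMP-d2/anti-cAMP-cryptate (1 h) by fluorescence.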

[9] = qHTS assay to identify small molecule agonists of the estrogen receptor alpha (ER-alpha) signaling pathway in the presence of an antagonist - cell viability counter screen (AID 1259386);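 further: series mostly up to about 92 µM; cells exposed to compounds for 22 h at 37 °C before the viability read; nearly all actives have a fitted effect of over 30% in size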
Method in brief: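 Cell viability in VM7Luc4E2 cells (endogenous full-length ER-alpha) measured by CellTiter-Fluor fluorescence in the same wells as the luciferase screen. Cells pre-cultured 5 days in charcoal-stripped serum, then treated 22 h with compounds at 15 concentrations plus 10.0nM ICI-182,780.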

[10] = target: Progesterone receptor (Homo sapiens) (UniProt P06401); experiment: qHTS assay to identify small molecule agonists of the progesterone receptor (PR) signaling pathway (AID 1346784; calls by dose curve; further: nearly all actives have a fitted effect of over 30% in size)
Sequence of Progesterone receptor (Homo sapiens) (P06401 whole entry, looked up): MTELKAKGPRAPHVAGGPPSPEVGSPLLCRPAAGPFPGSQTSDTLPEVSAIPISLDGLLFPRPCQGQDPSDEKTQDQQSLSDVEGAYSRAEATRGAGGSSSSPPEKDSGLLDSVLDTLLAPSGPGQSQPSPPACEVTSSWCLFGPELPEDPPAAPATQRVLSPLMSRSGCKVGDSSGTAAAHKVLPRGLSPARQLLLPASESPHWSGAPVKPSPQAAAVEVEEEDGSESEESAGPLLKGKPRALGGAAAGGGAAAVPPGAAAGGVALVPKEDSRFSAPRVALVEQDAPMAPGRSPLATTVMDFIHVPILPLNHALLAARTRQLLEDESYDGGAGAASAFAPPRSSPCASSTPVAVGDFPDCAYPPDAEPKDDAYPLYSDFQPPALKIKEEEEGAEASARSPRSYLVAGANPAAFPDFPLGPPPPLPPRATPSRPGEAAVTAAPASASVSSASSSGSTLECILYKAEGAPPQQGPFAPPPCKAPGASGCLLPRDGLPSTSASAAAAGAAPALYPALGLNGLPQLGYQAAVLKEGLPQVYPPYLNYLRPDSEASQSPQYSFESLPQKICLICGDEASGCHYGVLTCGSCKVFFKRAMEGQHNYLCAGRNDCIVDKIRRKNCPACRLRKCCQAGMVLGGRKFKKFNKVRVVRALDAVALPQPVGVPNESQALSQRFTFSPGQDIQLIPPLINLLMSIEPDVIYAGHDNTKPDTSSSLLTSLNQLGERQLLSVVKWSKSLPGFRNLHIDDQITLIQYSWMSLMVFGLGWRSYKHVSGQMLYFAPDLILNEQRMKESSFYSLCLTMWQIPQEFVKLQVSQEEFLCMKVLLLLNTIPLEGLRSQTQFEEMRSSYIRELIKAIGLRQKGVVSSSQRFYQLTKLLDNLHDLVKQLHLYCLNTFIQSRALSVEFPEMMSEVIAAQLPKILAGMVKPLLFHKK
Method in brief: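 Using charcoal-stripped serum (2%) to limit endogenous steroids, PR-UAS-bla HEK 293T cells received compounds for 16 hr at 37C after 6 hr plating; beta-lactamase FRET fluorescence was recorded following 2 hr substrate loading at room temperature.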

[11] = target: Progesterone receptor (Homo sapiens) (UniProt P06401); experiment: qHTS assay to identify small molecule antagonists of the progesterone receptor (PR) signaling pathway (AID 1346795; active means well fitted inhibition curve with a large enough effect in the signal ratio in the repeat runs, not every such curve was filed as active; the % refers to the signal ratio)
Method in brief: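 Inhibition of R5020-induced (1 nM final) beta-lactamase reporter signal in PR-UAS-bla HEK293T cells was scored by FRET fluorescence after overnight (16 hr) compound treatment.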

[12] = qHTS assay to identify small molecule antagonists of the progesterone receptor (PR) signaling pathway - cell viability counter screen (AID 1346798); further: series mostly up to about 92 µM; nearly all actives have a fitted effect of over 50% in size
Method in brief: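 ATP content as viability readout: CellTiter-Glo luminescence, 30 min room temperature, in PR-UAS-bla HEK293T cells after 16 hr compound/R5020 treatment at 37C and 5% CO2.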

[13] = qHTS assay to identify small molecule agonists of the progesterone receptor (PR) signaling pathway - cell viability counter screen (AID 1346799; calls by dose curve; further: nearly all actives have a fitted effect of over 45% in size)
Method in brief: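 Cytotoxicity in PR-bla HEK293T cells: 16 h compound, 37C; CellTiter-Glo added post-FRET read; luminescence after 30 min RT.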

[14] = qHTS assay to identify small molecule antagonists of the TGF-beta/Smad signaling pathway - cell viability counter screen (AID 1346824); further: nearly all actives have a fitted effect of over 50% in size
Method in brief: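 SBE-bla HEK 293T cells were plated overnight at 37 C, then given compounds in DMSO plus TGF-beta1 (added as 0.25 ng/mL solution) for 5 hr. After the bla read, CellTiter-Glo was added to the same wells and luminescence read after 30 min at room temperature.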

[15] = qHTS assay to identify small molecule agonists of the TGF-beta/Smad signaling pathway - cell viability counter screen (AID 1346829); further: top concentration of the series differs between compounds; nearly all actives have a fitted effect of over 45% in size
Method in brief: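 Compound-treated SBE-bla HEK 293T cells (5 hr, 37 C) were assessed for viability with CellTiter-Glo in parallel with the reporter read.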

[16] = qHTS assay to identify small molecule agonists of the TGF-beta/Smad signaling pathway (AID 1346859; active means well fitted activation curve with a large enough effect in the signal ratio in the repeat runs, not every such curve was filed as active; the % refers to the signal ratio; further: series mostly up to about 77 µM)
Method in brief: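 Stable Smad binding element-beta-lactamase HEK 293T cells; 5 hr compound exposure at 37 C under 5% CO2; 2 hr room-temperature substrate step; fluorescence excited at 405 nm, collected at 460 nm and 530 nm.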

[17] = target: Thyrotropin-releasing hormone receptor (Homo sapiens) (UniProt P34981); experiment: qHTS assay to identify small molecule antagonists of the thyrotropin-releasing hormone receptor (TRHR) signaling pathway (AID 1346877; active means well fitted inhibition curve with a large enough effect in the repeat runs, not every such curve was filed as active; further: series mostly up to about 51 µM)
Sequence of Thyrotropin-releasing hormone receptor (Homo sapiens) (P34981 whole entry, looked up): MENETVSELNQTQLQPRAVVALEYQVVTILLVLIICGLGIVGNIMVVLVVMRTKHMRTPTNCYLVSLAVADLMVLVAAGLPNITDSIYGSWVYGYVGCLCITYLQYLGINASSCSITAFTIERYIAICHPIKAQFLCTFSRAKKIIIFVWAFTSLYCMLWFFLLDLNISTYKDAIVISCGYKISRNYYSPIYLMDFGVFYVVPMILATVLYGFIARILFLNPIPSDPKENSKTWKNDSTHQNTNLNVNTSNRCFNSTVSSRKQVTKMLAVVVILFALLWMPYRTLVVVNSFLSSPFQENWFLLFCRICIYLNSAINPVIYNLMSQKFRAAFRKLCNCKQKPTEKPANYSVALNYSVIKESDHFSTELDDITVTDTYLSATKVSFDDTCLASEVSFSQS
Method in brief: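 TRHR-expressing HEK293 cells loaded with calcium dye for 2 h at 37 C; compounds pre-incubated 5 min at room temperature before TRH challenge at 1 nM final. Intracellular calcium fluorescence read kinetically for 3 min; 15 concentrations in triplicate.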

[18] = target: Thyrotropin-releasing hormone receptor (Homo sapiens) (UniProt P34981); experiment: qHTS assay to identify small molecule agonists of the thyrotropin-releasing hormone receptor (TRHR) signaling pathway (AID 1346891; calls by dose curve; further: series mostly up to about 58 µM)
Method in brief: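 In 1536-format, 1500 TRHR-Hek293 cells per well grew 18 h, took up calcium dye for 2 h at 37 °C, received compound, and were read kinetically; 15-point titrations, triplicates.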

[19] = target: Estrogen receptor beta (Homo sapiens) (UniProt Q92731); experiment: qHTS assay to identify small molecule agonists of the estrogen receptor beta (ER-beta) signaling pathway (AID 1259377; active means well fitted activation curve with a large enough effect in the signal ratio in the repeat runs, not every such curve was filed as active; the % refers to the signal ratio)
Sequence of Estrogen receptor beta (Homo sapiens) (Q92731 whole entry, looked up): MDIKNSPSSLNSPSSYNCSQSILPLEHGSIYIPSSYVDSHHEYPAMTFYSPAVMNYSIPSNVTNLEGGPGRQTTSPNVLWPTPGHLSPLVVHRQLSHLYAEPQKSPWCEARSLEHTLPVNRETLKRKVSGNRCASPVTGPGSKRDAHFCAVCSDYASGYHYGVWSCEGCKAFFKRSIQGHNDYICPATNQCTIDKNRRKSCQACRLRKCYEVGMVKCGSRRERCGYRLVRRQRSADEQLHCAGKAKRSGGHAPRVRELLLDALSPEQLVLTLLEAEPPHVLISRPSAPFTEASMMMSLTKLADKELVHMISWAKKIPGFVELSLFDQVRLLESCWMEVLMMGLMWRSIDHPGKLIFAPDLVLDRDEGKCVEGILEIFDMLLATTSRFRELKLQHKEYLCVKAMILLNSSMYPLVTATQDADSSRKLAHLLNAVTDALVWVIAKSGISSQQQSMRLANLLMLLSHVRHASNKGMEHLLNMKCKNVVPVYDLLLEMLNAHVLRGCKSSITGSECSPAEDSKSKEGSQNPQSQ
Method in brief: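 In HEK293T cells bearing a UAS-beta-lactamase reporter under ER-beta control, DMSO-delivered compounds were incubated for 16 hr at 37C. Activity was detected as fluorescence 2 hours after LiveBLAzer B/G FRET substrate addition.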

[20] = target: Estrogen receptor beta (Homo sapiens) (UniProt Q92731); experiment: qHTS assay to identify small molecule antagonists of the estrogen receptor beta (ER-beta) signaling pathway (AID 1259378; active means well fitted inhibition curve with a large enough effect in the signal ratio in the repeat runs, not every such curve was filed as active; the % refers to the signal ratio)
Method in brief: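 ER-beta-UAS-bla HEK293T (GripTite) cells in 2% charcoal-stripped FBS medium were preincubated 6 hr at 37C, dosed with compound, then stimulated with 1 nM E2 (final) for 16 hr; beta-lactamase reporter read by B/G FRET fluorescence after 2 hr substrate loading.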

Measured: Potency

Cc1nnc(NS(=O)(=O)c2ccc(N)cc2)s1
inactive: [1] | [2] | [3] | [4] | [5] | [6] | [7] | [8] | [9] | [10] | [11] | [12] | [13] | [14] | [15] | [16]

CCCOCC(C)O (configuration not stated)
inactive: [1] | [2] | [3] | [4] | [5] | [8] | [9] | [10] | [11] | [12] | [13] | [14] | [15] | [16] | [17] | [18]

CN1Cc2c(N)cccc2C(c2ccccc2)C1 (configuration not stated)
inactive: [1] | [19] | [20] | [2] | [3] | [5] | [7] | [8] | [9] | [10] | [11] | [12] | [14] | [15] | [16]

Cc1cc(CC(=O)O)n(C)c1C(=O)c1ccc(Cl)cc1
inactive: [1] | [19] | [20] | [2] | [3] | [5] | [8] | [9] | [10] | [12] | [13] | [14] | [15] | [17] | [18]

OCc1ccc(Cl)cc1Cl
inactive: [1] | [19] | [20] | [2] | [3] | [5] | [9] | [10] | [11] | [12] | [13] | [14] | [15] | [16] | [17] | [18]

OCCOCCOCCOCCOCCO
inactive: [1] | [19] | [20] | [2] | [3] | [5] | [7] | [8] | [9] | [10] | [11] | [12] | [13] | [14] | [15] | [16] | [17] | [18]

C=C(CC(=O)O)C(=O)O
inactive: [1] | [19] | [20] | [2] | [3] | [5] | [7] | [8] | [9] | [10] | [11] | [12] | [13] | [14] | [15] | [16] | [17] | [18]

C[n+]1ccn(CCO)c1
inactive: [1] | [19] | [20] | [2] | [3] | [5] | [9] | [10] | [11] | [12] | [13] | [14] | [15] | [16] | [17] | [18]

C=CC(=O)NCOCCCC
inactive: [1] | [19] | [20] | [2] | [3] | [5] | [6] | [9] | [10] | [11] | [12] | [13] | [14] | [15] | [16] | [17] | [18]

Reference: PubChem BioAssay (Tox21)
